Our source for the Potency values is PubChem BioAssay AID720519 (National Center for Advancing Translational Sciences (NCATS), 2013).

Results filed as inconclusive are left out. Where a call stands in place of a potency, no number is given. Active and inactive are the calls of the source. The call rests on the fitted dose curve; in most records, active means well fitted activation curve with a large enough effect; inconclusive means small, poorly fitted or top-dose-only effect; inactive means flat fitted curve, though single readings scatter.

The nature of the assay: qHTS for Inhibitors of Cell Surface uPA Generation: Confirmatory Assay for Cherry-picked Compounds. An outline of the steps: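 RAW 264.7 cells at 4000/well, incubated overnight, then treated with compounds. After 24 h at 37 C, viability was read by ATPlite luminescence. An increase in signal indicates blocked uPA-dependent LF entry.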
A general note: Quantitative high-throughput screening tests each substance at several concentrations.

Take `O=C(NCC1CCCO1)c1ccc(NC(=O)c2ccc([N+](=O)[O-])cc2)cc1` (configuration not stated): the Potency result was “inactive”. To `Cc1ccc(NS(=O)(=O)c2c(C)nc3sccn3c2=O)c(C)c1` belongs “inactive”.

As for `O=C1[C@H]2[C@@H](c3ccc(F)cc3)N3C(=O)N(c4cccc(F)c4)C(=O)[C@@]3(Cc3ccc(Cl)cc3)[C@H]2C(=O)N1C1CCCCC1`, the Potency result was “inactive”.

With `C=CCn1c(SCc2ccc(C(=O)NCCO)cc2)nc2ccccc2c1=O`, the Potency result is “inactive”. As to `CNS(=O)(=O)c1cc(-c2nnc(Nc3ccc(CC(N)=O)cc3)c3ccccc23)ccc1C`, the Potency result is “inactive”. To `CCOC(=O)c1c(NC(=S)NC)sc2c1CCCC2` belongs “inactive”; to `CCC(C(=O)NCc1ccc(C)cc1)c1ccccc1` (configuration not stated), “inactive”; to `Cc1ccccc1OCCC(=O)NNC(=O)c1ccccc1F`, “inactive”. Take `CNC(=S)N1C2CCCC1CC(NC(=O)c1ccc(F)cc1)C2` (configuration not stated): the Potency result is “inactive”.

As for `C#CCOCCOCCOCCNc1nc(N2CCOCC2)nc(N2CCN(C(=O)[C@H](CCC(=O)O)n3cc([C@@H](N)CCCCN)nn3)CC2)n1`, the Potency entry was “inactive”. Take `COc1ccccc1NC(=O)COc1ccc(C(=O)NCc2ccccc2)cc1OC`: the Potency result is “inactive”. In the case of `CC(C)N1CCc2c(sc(NC(=O)Cc3ccccc3)c2C(N)=O)C1`, the Potency result was “inactive”. With `CC(C)C(=O)Nc1nnc(SCc2cccc(F)c2)s1`, the Potency entry is “inactive”. As for `O=C(CCS(=O)(=O)c1ccc2c(c1)NC(=O)CS2)NCCc1ccc(Cl)cc1`, the Potency result is “inactive”.

On to `O=C(CN1CCN(Cc2ccc(Cl)cc2)C1=O)NCc1cccs1`, for which the Potency entry is “inactive”. To `COc1ccc(CC(=O)Nc2nc(C)cs2)cc1OC` belongs “inactive”; to `COc1ccc(-c2csc(NC(C)c3nc4cc(C(=O)NCCCO)ccc4n3Cc3ccc(C)cc3)n2)cc1` (configuration not stated), “inactive”.
